Legend:
Test in all cases: DAPPL (digital affinity profiling via proximity ligation, sequencing); 10 mM Tris-HCl pH 7.5, 50 mM NaCl, 1 mM DTT, 4% glycerol, room temperature, 30 min; GST-TFs on glutathione beads, 16-mer random dsDNA library, 0.1% formaldehyde crosslink after washing; high values mean tight binding
FEV = molecular target: T1, FEV (Homo sapiens, UniProt Q99581 1-238); conditions: protein: recombinant; tags: N-terminal GST; dsDNA, one strand shown
T1 sequence: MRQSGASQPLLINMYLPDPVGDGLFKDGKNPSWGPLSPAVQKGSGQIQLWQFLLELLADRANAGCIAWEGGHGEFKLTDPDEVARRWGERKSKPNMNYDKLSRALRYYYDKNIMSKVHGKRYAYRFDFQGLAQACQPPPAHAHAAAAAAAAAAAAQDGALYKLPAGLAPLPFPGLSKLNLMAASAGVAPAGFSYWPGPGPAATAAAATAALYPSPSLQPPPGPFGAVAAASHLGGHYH
Outline: (§1)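 Sequencing on an Illumina NextSeq500 followed washing, crosslinking with 0.1% formaldehyde, proximity ligation (BsaI/T4 ligase, 1 h, 37 °C) and PCR amplification of pools that had been incubated for 30 min at room temperature with 200 nmole of a random double-stranded 16-mer DNA library in Tris/NaCl/DTT/glycerol buffer. Each pool held DNA-barcoded human transcription factors, expressed in yeast as GST fusions and captured on glutathione beads, plus a tag-only sample. Binding signal is a hexamer's read frequency for a factor divided by its frequency in the tag-only sample.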

ETV5 = ETV5 (Homo sapiens, UniProt P41161 1-510); conditions: protein: recombinant; tags: N-terminal GST; dsDNA, one strand shown
ETV5, sequence (P41161 whole entry): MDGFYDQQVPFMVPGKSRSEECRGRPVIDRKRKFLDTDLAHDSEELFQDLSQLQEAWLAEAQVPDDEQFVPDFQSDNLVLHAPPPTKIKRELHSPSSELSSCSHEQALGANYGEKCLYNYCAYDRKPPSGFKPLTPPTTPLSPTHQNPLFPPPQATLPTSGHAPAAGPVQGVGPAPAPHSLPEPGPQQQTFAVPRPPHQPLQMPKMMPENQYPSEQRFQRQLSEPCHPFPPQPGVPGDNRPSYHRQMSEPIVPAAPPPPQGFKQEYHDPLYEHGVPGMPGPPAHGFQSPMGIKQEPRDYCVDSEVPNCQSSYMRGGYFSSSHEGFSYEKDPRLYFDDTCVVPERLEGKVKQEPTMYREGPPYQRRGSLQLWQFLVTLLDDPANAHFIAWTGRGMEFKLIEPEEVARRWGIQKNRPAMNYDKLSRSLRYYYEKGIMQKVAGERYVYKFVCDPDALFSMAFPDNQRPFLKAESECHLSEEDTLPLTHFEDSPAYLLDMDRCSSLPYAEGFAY
Outline: as §1

HSF1 = HSF1 (Homo sapiens, UniProt Q00613 1-529); conditions: protein: recombinant; tags: N-terminal GST; chain copies: 3; dsDNA, one strand shown
HSF1, sequence (Q00613 whole entry): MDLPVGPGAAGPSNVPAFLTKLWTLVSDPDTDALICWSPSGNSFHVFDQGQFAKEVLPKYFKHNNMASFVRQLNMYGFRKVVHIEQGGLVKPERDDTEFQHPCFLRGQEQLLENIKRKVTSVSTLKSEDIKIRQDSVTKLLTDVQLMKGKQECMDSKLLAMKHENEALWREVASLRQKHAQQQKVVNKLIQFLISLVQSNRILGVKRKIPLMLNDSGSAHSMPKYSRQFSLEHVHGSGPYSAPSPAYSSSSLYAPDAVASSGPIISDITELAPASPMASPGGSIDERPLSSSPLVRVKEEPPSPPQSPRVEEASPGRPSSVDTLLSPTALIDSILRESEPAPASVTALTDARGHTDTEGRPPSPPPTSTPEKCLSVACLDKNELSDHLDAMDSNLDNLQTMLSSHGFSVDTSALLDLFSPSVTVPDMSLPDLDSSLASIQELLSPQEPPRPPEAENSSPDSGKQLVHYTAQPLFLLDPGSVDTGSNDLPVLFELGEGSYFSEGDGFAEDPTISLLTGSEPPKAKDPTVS
Outline: as §1

SPIC = molecular target: T2, SPIC (Homo sapiens, UniProt Q8N5J4 1-248); conditions: protein: recombinant; tags: N-terminal GST; dsDNA, one strand shown
T2 sequence: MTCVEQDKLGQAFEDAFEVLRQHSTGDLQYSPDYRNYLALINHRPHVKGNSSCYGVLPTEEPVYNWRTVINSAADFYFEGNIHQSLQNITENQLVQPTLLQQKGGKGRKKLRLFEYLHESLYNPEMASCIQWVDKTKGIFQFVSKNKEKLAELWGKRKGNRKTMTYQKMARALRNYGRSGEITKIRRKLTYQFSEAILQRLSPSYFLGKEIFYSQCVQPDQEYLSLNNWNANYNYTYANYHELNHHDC
Outline: as §1

ELF4 = ELF4 (Homo sapiens, UniProt Q99607 1-663); conditions: protein: recombinant; tags: N-terminal GST; dsDNA, one strand shown
ELF4, sequence (Q99607 whole entry): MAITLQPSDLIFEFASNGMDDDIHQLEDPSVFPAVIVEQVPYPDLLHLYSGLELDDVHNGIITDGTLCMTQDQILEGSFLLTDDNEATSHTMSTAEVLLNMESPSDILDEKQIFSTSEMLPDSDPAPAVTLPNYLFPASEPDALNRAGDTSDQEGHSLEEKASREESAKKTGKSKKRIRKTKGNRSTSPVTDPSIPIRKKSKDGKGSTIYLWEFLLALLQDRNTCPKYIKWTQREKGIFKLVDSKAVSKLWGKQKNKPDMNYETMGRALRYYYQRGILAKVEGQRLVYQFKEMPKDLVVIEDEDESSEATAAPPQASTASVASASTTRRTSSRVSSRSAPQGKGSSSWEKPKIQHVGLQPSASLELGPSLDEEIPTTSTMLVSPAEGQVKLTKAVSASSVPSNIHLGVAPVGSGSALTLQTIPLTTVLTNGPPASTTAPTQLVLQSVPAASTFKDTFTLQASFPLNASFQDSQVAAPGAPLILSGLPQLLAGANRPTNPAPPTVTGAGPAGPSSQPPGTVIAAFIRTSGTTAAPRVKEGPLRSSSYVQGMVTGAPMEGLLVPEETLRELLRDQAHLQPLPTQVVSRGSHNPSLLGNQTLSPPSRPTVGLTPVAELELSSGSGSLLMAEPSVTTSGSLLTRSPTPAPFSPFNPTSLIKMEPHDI
Outline: as §1

ELK4 = molecular target: T3, ELK4 (Homo sapiens, UniProt P28324-2 1-405); conditions: protein: recombinant; tags: N-terminal GST; dsDNA, one strand shown
T3 sequence: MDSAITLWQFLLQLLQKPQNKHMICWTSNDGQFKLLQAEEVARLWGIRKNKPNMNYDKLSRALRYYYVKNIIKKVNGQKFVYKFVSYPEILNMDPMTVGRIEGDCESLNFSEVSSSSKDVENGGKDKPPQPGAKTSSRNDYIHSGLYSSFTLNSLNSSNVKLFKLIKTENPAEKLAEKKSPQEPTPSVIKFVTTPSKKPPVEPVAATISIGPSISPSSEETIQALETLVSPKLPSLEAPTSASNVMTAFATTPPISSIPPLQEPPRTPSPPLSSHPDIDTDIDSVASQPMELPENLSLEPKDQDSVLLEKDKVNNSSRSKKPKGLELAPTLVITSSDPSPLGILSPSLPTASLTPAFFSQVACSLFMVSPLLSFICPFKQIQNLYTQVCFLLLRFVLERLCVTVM
Outline: as §1

ETV2 = molecular target: T4, ETV2 (Homo sapiens, UniProt O00321 1-342); conditions: protein: recombinant; tags: N-terminal GST; dsDNA, one strand shown
T4 sequence: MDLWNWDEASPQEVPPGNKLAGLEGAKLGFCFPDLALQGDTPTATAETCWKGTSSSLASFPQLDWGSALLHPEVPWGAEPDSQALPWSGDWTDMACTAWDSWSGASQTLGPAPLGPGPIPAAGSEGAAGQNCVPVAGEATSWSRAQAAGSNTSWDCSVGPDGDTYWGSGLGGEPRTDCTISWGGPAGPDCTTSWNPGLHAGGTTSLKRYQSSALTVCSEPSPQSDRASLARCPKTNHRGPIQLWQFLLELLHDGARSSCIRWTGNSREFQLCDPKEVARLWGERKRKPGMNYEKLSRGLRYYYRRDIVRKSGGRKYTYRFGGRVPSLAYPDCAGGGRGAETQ
Outline: as §1

ELF3 = molecular target: T5, ELF3 (Homo sapiens, UniProt P78545 1-371); conditions: protein: recombinant; tags: N-terminal GST; dsDNA, one strand shown
T5 sequence: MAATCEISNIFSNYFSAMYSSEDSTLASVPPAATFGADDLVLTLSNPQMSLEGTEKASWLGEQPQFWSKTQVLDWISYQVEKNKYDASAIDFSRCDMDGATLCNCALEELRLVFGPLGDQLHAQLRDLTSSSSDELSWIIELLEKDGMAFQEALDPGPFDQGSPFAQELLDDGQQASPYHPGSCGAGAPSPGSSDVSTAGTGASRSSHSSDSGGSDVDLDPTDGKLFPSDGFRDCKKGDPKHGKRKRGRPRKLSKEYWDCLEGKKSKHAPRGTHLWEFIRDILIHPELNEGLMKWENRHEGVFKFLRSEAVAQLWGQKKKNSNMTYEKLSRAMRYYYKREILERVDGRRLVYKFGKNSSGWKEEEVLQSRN
Outline: as §1

CRX = CRX (Homo sapiens, UniProt O43186 1-299); conditions: protein: recombinant; tags: N-terminal GST; dsDNA, one strand shown
CRX, sequence (O43186 whole entry): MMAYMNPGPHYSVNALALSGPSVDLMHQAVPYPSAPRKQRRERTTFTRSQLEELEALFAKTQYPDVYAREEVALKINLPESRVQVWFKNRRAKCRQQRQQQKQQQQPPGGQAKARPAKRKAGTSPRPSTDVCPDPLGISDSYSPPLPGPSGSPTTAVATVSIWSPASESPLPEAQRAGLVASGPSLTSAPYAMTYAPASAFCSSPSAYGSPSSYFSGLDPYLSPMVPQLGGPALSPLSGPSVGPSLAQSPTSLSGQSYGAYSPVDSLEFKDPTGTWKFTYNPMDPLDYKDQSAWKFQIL
Outline: as §1

ETV1 = ETV1 (Homo sapiens, UniProt P50549 1-477); conditions: protein: recombinant; tags: N-terminal GST; dsDNA, one strand shown
ETV1, sequence (P50549 whole entry): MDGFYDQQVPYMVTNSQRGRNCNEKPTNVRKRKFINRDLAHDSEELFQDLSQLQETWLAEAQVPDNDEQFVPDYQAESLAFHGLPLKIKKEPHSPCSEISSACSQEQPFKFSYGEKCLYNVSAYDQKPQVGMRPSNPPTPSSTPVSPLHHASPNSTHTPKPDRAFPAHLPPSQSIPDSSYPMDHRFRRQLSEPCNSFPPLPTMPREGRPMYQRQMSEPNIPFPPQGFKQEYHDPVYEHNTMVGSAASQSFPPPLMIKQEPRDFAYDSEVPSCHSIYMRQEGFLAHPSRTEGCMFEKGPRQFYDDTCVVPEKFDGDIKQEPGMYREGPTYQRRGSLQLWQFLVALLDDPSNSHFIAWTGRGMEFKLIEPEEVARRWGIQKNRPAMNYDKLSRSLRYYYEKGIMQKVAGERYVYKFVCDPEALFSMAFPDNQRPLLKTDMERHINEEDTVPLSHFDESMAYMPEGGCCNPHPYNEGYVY
Outline: as §1

ERF = molecular target: T6, ERF (Homo sapiens, UniProt P50548 1-548); conditions: protein: recombinant; tags: N-terminal GST; dsDNA, one strand shown
T6 sequence: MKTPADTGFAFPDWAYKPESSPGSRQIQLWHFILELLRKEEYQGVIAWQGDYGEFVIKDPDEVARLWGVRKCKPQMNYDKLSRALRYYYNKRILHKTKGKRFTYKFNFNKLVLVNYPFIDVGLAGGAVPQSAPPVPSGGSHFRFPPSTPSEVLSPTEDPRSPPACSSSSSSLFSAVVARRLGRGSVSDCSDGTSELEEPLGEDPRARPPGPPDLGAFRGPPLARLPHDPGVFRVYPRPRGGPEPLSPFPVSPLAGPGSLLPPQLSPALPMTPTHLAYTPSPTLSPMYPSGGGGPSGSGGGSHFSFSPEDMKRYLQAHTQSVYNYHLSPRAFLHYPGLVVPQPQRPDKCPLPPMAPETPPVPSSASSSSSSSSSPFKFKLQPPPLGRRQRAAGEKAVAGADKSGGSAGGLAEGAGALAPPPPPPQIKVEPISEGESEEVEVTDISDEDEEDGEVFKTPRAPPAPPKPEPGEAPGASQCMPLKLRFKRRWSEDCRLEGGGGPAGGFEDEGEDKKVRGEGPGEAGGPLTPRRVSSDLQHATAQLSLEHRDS
Outline: as §1

ETV3L = molecular target: T7, ETV3L (Homo sapiens, UniProt Q6ZN32 1-361); conditions: protein: recombinant; tags: N-terminal GST; dsDNA, one strand shown
T7 sequence: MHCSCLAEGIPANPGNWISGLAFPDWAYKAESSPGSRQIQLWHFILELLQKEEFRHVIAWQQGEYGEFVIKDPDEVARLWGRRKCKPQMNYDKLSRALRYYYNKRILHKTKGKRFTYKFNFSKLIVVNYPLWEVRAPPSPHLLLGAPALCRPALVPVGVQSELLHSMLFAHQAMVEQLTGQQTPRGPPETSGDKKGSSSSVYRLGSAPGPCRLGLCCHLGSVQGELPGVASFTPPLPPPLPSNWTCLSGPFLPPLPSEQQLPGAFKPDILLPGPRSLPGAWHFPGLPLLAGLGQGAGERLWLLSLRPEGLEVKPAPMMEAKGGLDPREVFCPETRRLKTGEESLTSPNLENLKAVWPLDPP
Outline: as §1

ETS2 = molecular target: T8, ETS2 (Homo sapiens, UniProt P15036 1-469); conditions: protein: recombinant; tags: N-terminal GST; dsDNA, one strand shown
T8 sequence: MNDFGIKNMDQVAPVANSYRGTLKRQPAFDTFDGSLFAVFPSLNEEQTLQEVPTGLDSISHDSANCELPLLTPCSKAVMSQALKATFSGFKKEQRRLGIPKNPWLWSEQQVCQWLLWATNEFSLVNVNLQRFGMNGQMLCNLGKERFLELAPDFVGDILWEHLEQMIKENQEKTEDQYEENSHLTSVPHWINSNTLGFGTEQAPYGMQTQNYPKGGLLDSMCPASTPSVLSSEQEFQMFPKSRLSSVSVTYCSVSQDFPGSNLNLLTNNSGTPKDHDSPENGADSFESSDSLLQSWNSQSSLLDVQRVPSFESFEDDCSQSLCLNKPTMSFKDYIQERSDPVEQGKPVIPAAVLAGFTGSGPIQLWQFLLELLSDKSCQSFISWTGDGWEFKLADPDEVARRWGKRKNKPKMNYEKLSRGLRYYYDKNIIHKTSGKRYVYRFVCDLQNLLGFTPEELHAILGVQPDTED
Outline: as §1

SPDEF = molecular target: T9, SPDEF (Homo sapiens, UniProt O95238 1-335); conditions: protein: recombinant; tags: N-terminal GST; dsDNA, one strand shown
T9 sequence: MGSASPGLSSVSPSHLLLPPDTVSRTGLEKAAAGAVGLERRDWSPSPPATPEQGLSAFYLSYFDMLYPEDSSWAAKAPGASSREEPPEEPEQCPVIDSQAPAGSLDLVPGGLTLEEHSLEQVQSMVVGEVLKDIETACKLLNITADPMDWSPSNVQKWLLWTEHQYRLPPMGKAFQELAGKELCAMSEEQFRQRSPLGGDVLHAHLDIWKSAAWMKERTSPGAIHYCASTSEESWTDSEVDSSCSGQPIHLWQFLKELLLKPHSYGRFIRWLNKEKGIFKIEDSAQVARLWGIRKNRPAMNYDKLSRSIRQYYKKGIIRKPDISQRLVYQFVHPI
Outline: as §1

ETV7 = molecular target: T10, ETV7 (Homo sapiens, UniProt Q9Y603 1-341); conditions: protein: recombinant; tags: N-terminal GST; dsDNA, one strand shown
T10 sequence: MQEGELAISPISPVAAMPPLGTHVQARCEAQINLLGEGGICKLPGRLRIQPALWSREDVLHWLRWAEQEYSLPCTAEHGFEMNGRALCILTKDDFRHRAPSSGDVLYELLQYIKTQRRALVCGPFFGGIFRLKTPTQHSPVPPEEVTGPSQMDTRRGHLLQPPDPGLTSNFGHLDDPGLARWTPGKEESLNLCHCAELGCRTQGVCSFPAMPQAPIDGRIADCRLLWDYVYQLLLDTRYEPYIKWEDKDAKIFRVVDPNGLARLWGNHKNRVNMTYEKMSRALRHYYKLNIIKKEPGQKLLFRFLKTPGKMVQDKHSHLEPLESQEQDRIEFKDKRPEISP
Outline: as §1

ELF5 = molecular target: T11, ELF5 (Homo sapiens, UniProt Q9UKW6-2 1-255); conditions: protein: recombinant; tags: N-terminal GST; dsDNA, one strand shown
T11 sequence: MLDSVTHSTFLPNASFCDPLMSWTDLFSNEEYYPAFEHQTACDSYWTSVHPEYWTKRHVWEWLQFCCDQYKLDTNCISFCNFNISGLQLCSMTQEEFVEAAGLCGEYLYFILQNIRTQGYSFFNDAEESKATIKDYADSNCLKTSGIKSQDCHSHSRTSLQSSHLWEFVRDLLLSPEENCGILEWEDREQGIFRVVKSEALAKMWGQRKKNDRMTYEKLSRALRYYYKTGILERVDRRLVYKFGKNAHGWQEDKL
Outline: as §1

ETV3 = molecular target: T12, ETV3 (Homo sapiens, UniProt P41162-2 1-143); conditions: protein: recombinant; tags: N-terminal GST; dsDNA, one strand shown
T12 sequence: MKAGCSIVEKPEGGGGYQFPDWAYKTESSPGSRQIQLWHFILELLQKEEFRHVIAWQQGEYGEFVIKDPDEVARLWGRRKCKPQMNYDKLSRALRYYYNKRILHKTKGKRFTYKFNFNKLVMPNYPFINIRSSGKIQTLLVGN
Outline: as §1

ETV6 = ETV6 (Homo sapiens, UniProt P41212 1-452); conditions: protein: recombinant; tags: N-terminal GST; dsDNA, one strand shown
ETV6, sequence (P41212 whole entry): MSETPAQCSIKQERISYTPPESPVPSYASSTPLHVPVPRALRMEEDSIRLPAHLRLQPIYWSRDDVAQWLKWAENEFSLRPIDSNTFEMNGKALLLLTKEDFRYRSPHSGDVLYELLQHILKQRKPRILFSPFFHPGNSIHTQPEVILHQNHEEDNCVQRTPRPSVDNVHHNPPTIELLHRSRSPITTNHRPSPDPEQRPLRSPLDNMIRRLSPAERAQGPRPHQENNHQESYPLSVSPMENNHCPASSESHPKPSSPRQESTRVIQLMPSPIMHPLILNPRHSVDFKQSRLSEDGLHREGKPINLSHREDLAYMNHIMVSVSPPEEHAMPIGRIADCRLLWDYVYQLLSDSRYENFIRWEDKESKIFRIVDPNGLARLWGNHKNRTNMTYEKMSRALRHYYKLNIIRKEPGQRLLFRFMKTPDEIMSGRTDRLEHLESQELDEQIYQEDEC
Outline: as §1

Sequence	binding signal (FEV)	binding signal (ETV5)	binding signal (HSF1)	binding signal (SPIC)	binding signal (ELF4)	binding signal (ELK4)	binding signal (ETV2)	binding signal (ELF3)	binding signal (CRX)	binding signal (ETV1)	binding signal (ERF)	binding signal (ETV3L)	binding signal (ETS2)	binding signal (SPDEF)	binding signal (ETV7)	binding signal (ELF5)	binding signal (ETV3)	binding signal (ETV6)
CTGCTC	1.31 fold enrichment (6-mer frequency, TF over GST control)	1.26 fold enrichment (6-mer frequency, TF over GST control)	1.17 fold enrichment (6-mer frequency, TF over GST control)	1.39 fold enrichment (6-mer frequency, TF over GST control)	1.29 fold enrichment (6-mer frequency, TF over GST control)	1.45 fold enrichment (6-mer frequency, TF over GST control)	1.35 fold enrichment (6-mer frequency, TF over GST control)	1.18 fold enrichment (6-mer frequency, TF over GST control)	1.22 fold enrichment (6-mer frequency, TF over GST control)	1.21 fold enrichment (6-mer frequency, TF over GST control)	1.29 fold enrichment (6-mer frequency, TF over GST control)	1.43 fold enrichment (6-mer frequency, TF over GST control)	1.28 fold enrichment (6-mer frequency, TF over GST control)	1.26 fold enrichment (6-mer frequency, TF over GST control)	1.29 fold enrichment (6-mer frequency, TF over GST control)	1.29 fold enrichment (6-mer frequency, TF over GST control)	1.22 fold enrichment (6-mer frequency, TF over GST control)	1.16 fold enrichment (6-mer frequency, TF over GST control)
AATACA	1.38 fold enrichment (6-mer frequency, TF over GST control)	1.33 fold enrichment (6-mer frequency, TF over GST control)	1.25 fold enrichment (6-mer frequency, TF over GST control)	1.21 fold enrichment (6-mer frequency, TF over GST control)	1.3 fold enrichment (6-mer frequency, TF over GST control)	1.29 fold enrichment (6-mer frequency, TF over GST control)	1.45 fold enrichment (6-mer frequency, TF over GST control)	1.18 fold enrichment (6-mer frequency, TF over GST control)	1.33 fold enrichment (6-mer frequency, TF over GST control)	1.31 fold enrichment (6-mer frequency, TF over GST control)	1.43 fold enrichment (6-mer frequency, TF over GST control)	1.27 fold enrichment (6-mer frequency, TF over GST control)	1.25 fold enrichment (6-mer frequency, TF over GST control)	1.37 fold enrichment (6-mer frequency, TF over GST control)	1.41 fold enrichment (6-mer frequency, TF over GST control)	1.4 fold enrichment (6-mer frequency, TF over GST control)	1.28 fold enrichment (6-mer frequency, TF over GST control)	1.34 fold enrichment (6-mer frequency, TF over GST control)
